KB-3-1 tox: kills parental KB-3-1 adenocarcinoma cells; Potency, µM (highest dose often 46.1 µM), actives largely listed as cytotoxic; AID 1347075; KB-3-1 viability, CellTiter-Glo ATP luminescence, 72 h; actives 1.4% (n = 400,000); also: nearly all actives have a fitted effect of over 60% in size
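Parental KB-3-1 viability, qHTS format: 72 h compound exposure, 37 °C; CellTiter-Glo; media-only wells and DMSO plates as controls; concentration-effect fits on corrected data.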
MCF10A rereplic: induces DNA re-replication in MCF 10a normal breast cells; MCF 10A DNA re-replication, Hoechst nuclear intensity, 48 h; Potency, µM (doses to about 46.1 µM), most hits filed as activators; actives 2.9% (n = 350,000); AID 624296; also: nearly all actives have a fitted effect of over 50% in size
PTAP TSG101 blk: blocks PTAP/TSG101 interaction to inhibit HIV-1 budding; Q99816; Fluorescence polarization, FITC-PTAP peptide / Tsg101 binding; Potency, µM (highest dose often 115 µM), usual class: inhibitors; 340,000 tested, under 10 active; AID 493005; active = well fitted inhibition curve with a large enough effect in the main read-out, with a control signal flat, not every such curve was filed as active; inconclusive = small, poorly fitted or top-dose-only effect, or effect the other way, or a change in a side signal; inactive = no such curve, though single readings can be large or run the other way
Target sequence (Q99816 whole entry, looked up): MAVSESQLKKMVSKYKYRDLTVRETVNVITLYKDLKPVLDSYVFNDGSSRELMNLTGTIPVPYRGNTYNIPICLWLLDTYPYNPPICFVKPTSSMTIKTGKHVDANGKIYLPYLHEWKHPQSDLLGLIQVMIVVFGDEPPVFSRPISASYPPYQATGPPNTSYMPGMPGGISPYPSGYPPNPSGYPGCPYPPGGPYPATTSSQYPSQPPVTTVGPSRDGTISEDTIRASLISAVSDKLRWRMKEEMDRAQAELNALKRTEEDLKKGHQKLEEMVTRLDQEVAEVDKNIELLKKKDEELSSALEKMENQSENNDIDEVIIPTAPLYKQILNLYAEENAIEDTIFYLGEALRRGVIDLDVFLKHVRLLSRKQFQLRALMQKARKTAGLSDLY
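FP read-out: FITC-PTAP peptide, 50 nM final, binding Tsg101 binding domain, 10 uM final; 20 min, r.t.; 10 mM HEPES pH 7.5, 0.15 M NaCl, 0.01% Tween 20, 3 mM EDTA, 0.1 mM TCEP.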
SW480 rerep: inducers of DNA re-replication in SW480 colon cancer cells | SW480 DNA re-replication, Hoechst DNA content imaging, 48 h | Potency, µM (doses to about 46.1 µM), hits mostly activators | actives 1.8% (n = 340,000) | AID 624297; also: nearly all actives have a fitted effect of over 55% in size
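DNA re-replication was detected as more nuclei of elevated Hoechst intensity after 48 hr exposure to compound (23 nL pinned per well of 250 cells).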
KB-V1 cytotox: kills drug-selected multidrug resistant KB-V1 cells. Potency, µM (highest dose often 46.1 µM), hits mostly cytotoxic. KB-V1 MDR cells viability, CellTiter-Glo, 72 h. actives 3.4% (n = 400,000). AID 1347076; also: nearly all actives have a fitted effect of over 60% in size
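qHTS viability screen in drug-selected KB-V1 MDR cells: 72 h compound treatment at 37 degrees C, ATP luminescence end point.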
RGS4 inh: blocks human RGS4-accelerated GTP hydrolysis; Transcreener GDP fluorescence polarization, RGS4-accelerated GTP hydrolysis; Potency, µM (top dose mostly 114 µM), most hits filed as inhibitors; actives 0.039% (n = 390,000); also: nearly all actives have a fitted effect of over 75% in size
Target sequence (P49798 whole entry, looked up): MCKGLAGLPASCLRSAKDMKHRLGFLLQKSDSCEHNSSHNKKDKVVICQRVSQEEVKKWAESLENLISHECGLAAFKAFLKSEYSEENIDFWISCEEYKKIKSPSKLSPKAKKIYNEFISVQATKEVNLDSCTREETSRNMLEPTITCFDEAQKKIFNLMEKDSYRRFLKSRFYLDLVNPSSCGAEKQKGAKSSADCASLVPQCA
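MLSMR compounds (23 nl, pin-transferred) preincubated 10 min at room temperature with a 500nM (2x) first reagent, then RGS4 at 900nM (2x) plus Transcreener GDP mix added; fluorescence polarization (620/688 nm) read before and after 90 min at 30 °C.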
Each line names hits and unclear results; the compound was inactive in the other large screens. An excerpt weighted towards active compounds, which were near 6.6% of everything screened. Unless noted, calls follow the shape of the dose curve; as a rule, active = well fitted curve in the direction sought with a large enough effect; inconclusive = small, poorly fitted or top-dose-only effect, or another doubt; inactive = no such curve, though single readings can be large; an effect the other way counts as inactive or inconclusive.

Cc1cc(C)nc(NC(=O)c2ccc(COc3ccccc3Cl)cc2)c1	KB-3-1 tox inconclusive, MCF10A rereplic 3.7µM
O=C1CC(c2nc3ccccc3n2CCCCOc2ccccc2)CN1c1ccccc1Cl (stereo not given)	KB-3-1 tox inconclusive (no result: MCF10A rereplic, PTAP TSG101 blk, SW480 rerep)
COc1ccc(C(=O)NC(C(=O)N2CCc3ccccc32)C(C)C)cc1 (stereo not given)	KB-V1 cytotox 8.2µM
CC/C(=N/NC(=O)c1ccc(Br)o1)c1ccc(Cl)cc1	KB-V1 cytotox 15µM
COc1cc(/C=N/Nc2nc3ccccc3[nH]2)cc(Br)c1OCC(=O)N(C)C	none
COC(=O)c1sc2cccc(F)c2c1S(=O)(=O)N1CCN(c2ccc(F)cc2)CC1	none (no result: MCF10A rereplic, PTAP TSG101 blk, SW480 rerep)
CCOc1ccc(OCC)c(S(=O)(=O)NCc2ccccc2)c1	none
CN1c2ccccc2C(C)(C)C12C=Nc1c(cc(N3CCOCC3)c3ccccc13)O2 (stereo not given)	KB-3-1 tox inconclusive, MCF10A rereplic 7.3µM, SW480 rerep 21µM
COc1ccc(N2CCN(CCCNC(=O)c3cnn(-c4ccc(F)cc4)c3-n3cccc3)CC2)cc1	KB-3-1 tox 23µM, KB-V1 cytotox inconclusive (no result: MCF10A rereplic, PTAP TSG101 blk, SW480 rerep)
CCN(CC)C(=O)CSc1nc(-c2ccccc2)cc(-c2ccc(OC)cc2)c1C#N	none (no result: MCF10A rereplic, PTAP TSG101 blk, SW480 rerep)
O=C(Nc1ccn(Cc2ccccc2F)n1)c1ccc(COc2cc(Cl)ccc2Cl)o1	MCF10A rereplic inconclusive, KB-V1 cytotox 4.1µM
Cn1c(N2CCCCC2)nc2c1c(=O)[nH]c(=O)n2C	none
CCOc1ccc(NC(=O)CN2C(=O)CSc3ccc(S(=O)(=O)N4CCOCC4)cc32)cc1	KB-V1 cytotox inconclusive
O=C(NCC1CCCO1)C(=O)N/N=C/c1cc(Cl)ccc1O (stereo not given)	SW480 rerep 15µM
O=C(c1cc(N2C(=O)C3C4CCC(C4)C3C2=O)ccc1Cl)N1CCN(c2ccc(F)cc2)CC1 (stereo not given)	KB-3-1 tox inconclusive, MCF10A rereplic inconclusive, KB-V1 cytotox 2.59µM
COc1ccc(-c2cc(C3C4C=CCCC4(C)C(=O)N3Cc3ccccc3)ccc2F)cc1OC (stereo not given)	none (no result: KB-3-1 tox, MCF10A rereplic, PTAP TSG101 blk, SW480 rerep, KB-V1 cytotox)
COc1ccc(C2CC(=O)c3cnn(-c4nc(C)cc(C)n4)c3C2)cc1OC (stereo not given)	none
CC(C)CNc1nc2c(c(=O)n(C)c(=O)n2C)n1Cc1cccc(Br)c1	none
c1ccc(CN(Cc2ccccc2)C(c2ccnc3ccccc23)c2nnnn2-c2ccc3c(c2)OCCO3)cc1 (stereo not given)	KB-3-1 tox inconclusive, KB-V1 cytotox 18µM (no result: MCF10A rereplic, PTAP TSG101 blk, SW480 rerep, RGS4 inh)
NC(c1csc(Nc2ccc(C(=O)c3ccccc3)cc2)n1)c1ccccc1Cl (stereo not given)	KB-3-1 tox inconclusive, KB-V1 cytotox 21µM (no result: MCF10A rereplic, PTAP TSG101 blk, SW480 rerep, RGS4 inh)
CCSc1nnc(NC(=O)C2CCN(C(=O)c3ccco3)CC2)s1	none (no result: MCF10A rereplic, PTAP TSG101 blk, SW480 rerep)
CCC(C)(C)n1nnnc1C(c1cc2ccc(OC)cc2[nH]c1=O)N1CCc2ccccc21 (stereo not given)	MCF10A rereplic inconclusive, SW480 rerep inconclusive
Cc1ccc(CC(=O)NCc2ccc(Cl)cc2)cc1	MCF10A rereplic 7.3µM, SW480 rerep 0.92µM, KB-V1 cytotox inconclusive, RGS4 inh inconclusive
Cn1c(-c2c(N)n(C3CCCC3)c3nc4ccccc4nc23)nc2ccccc21	KB-3-1 tox 16.4µM, MCF10A rereplic 5.17µM, SW480 rerep 11.6µM, KB-V1 cytotox 20.6µM
Cc1cc2cc(C(c3nnnn3Cc3ccccc3)N3CCc4ccccc43)c(=O)[nH]c2cc1C (stereo not given)	SW480 rerep inconclusive, KB-V1 cytotox 8.2µM
CC(OC(=O)C1=Cc2ccccc2OC1)C(=O)NCC1CCCO1 (stereo not given)	MCF10A rereplic 21µM, RGS4 inh inconclusive
COc1ccc(C(C)=O)cc1COc1ccc(-n2cnnn2)cc1	KB-V1 cytotox 21µM, RGS4 inh inconclusive
FC(F)Sc1ccc(-n2c(-c3ccc(Cl)cc3)c[n+]3c2CCC3)cc1	KB-3-1 tox inconclusive, MCF10A rereplic inconclusive
Cc1ccc(NC(=O)Cc2ccc3c(c2)CCCC3)cc1C	none
CCOC(=O)c1sc(NC(=O)CSc2ccccn2)c(C#N)c1C	MCF10A rereplic 20.6µM
CCCCOc1ccc(C2=NC(c3ccncc3)=Nc3ccc(Br)cc3N2)cc1	none (no result: MCF10A rereplic, PTAP TSG101 blk, SW480 rerep)
CCOC(=O)c1sc(NC(=O)CSc2nc(C)cc(C)n2)c(C#N)c1C	MCF10A rereplic inconclusive, KB-V1 cytotox 8.2µM
O=C(c1cc(N2C(=O)C3C4CCC(C4)C3C2=O)ccc1Cl)N1CCCCCC1 (stereo not given)	MCF10A rereplic inconclusive
COCCCn1c2nc3ccccc3nc2c2c(=O)n(-c3ccccc3OC)cnc21	none
CCc1ccccc1N(C)C(=O)c1nn(-c2ccc(OC)cc2)c(=O)c2c1c1ccccc1n2C	none (no result: MCF10A rereplic, PTAP TSG101 blk, SW480 rerep)
Cc1cccc(NC(=O)Cn2c(=O)n(Cc3ccc4c(c3)OCO4)c(=O)c3ccccc32)c1	none (no result: MCF10A rereplic, PTAP TSG101 blk, SW480 rerep)
